This is part of a sample that, as a whole, favours compounds with a hit. Of some 83,000 tested, about 20% had one in any assay.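 Single-dose data. Exposure time 48 hours. Values below 10 considered active.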 A number with no mark means an inactive call. Calls of active or inactive are those of the source.
Experiments:
Assay in all cases: NCI-60 one-dose screen, 48 h (100 = growth as untreated, 0 = no growth, -100 = all killed)
Details in all cases: 10 µM unless noted
EKVX NSCLC = test system: EKVX NSCLC
SN12C renal = test system: SN12C renal
UO-31 renal = test system: UO-31 renal
TK-10 renal = test system: TK-10 renal
ACHN renal = test system: ACHN renal
CAKI-1 renal = test system: CAKI-1 renal
A498 renal = test system: A498 renal
MOLT-4 leukemia = test system: MOLT-4 leukemia
SR leukemia = test system: SR leukemia
RPMI-8226 leukemia = test system: RPMI-8226 leukemia
OVCAR-8 ovarian = test system: OVCAR-8 ovarian
OVCAR-5 ovarian = test system: OVCAR-5 ovarian
OVCAR-4 ovarian = test system: OVCAR-4 ovarian
SK-OV-3 ovarian = test system: SK-OV-3 ovarian
IGROV1 ovarian = test system: IGROV1 ovarian
OVCAR-3 ovarian = test system: OVCAR-3 ovarian
HS 578T breast = test system: HS 578T breast
NCI/ADR-RES ovarian = test system: NCI/ADR-RES ovarian
CCRF-CEM leukemia = test system: CCRF-CEM leukemia
SK-MEL-2 melanoma = test system: SK-MEL-2 melanoma

Row | Compound | growth (EKVX NSCLC) [%] | growth (SN12C renal) [%] | growth (UO-31 renal) [%] | growth (TK-10 renal) [%] | growth (ACHN renal) [%] | growth (CAKI-1 renal) [%] | growth (A498 renal) | growth (MOLT-4 leukemia) | growth (SR leukemia) | growth (RPMI-8226 leukemia) | growth (OVCAR-8 ovarian) [%] | growth (OVCAR-5 ovarian) [%] | growth (OVCAR-4 ovarian) | growth (SK-OV-3 ovarian) | growth (IGROV1 ovarian) | growth (OVCAR-3 ovarian) | growth (HS 578T breast) [%] | growth (NCI/ADR-RES ovarian) | growth (CCRF-CEM leukemia) | growth (SK-MEL-2 melanoma)
1 | COc1ccc(Nc2ncccc2C(=O)NCc2cn(Cc3cccc(Oc4ccccc4)c3)nn2)c(OC)c1 | 46.5 | 33.7 | 48 | 64.5 | 48 | 44.8 | -3.05% (active) | 40% | 30.3% | 35.5% | 43.4 | 51.1 | 54.9% | 21.6% | 48% | -57.8% (active) | 15.3 | -10% (active) |  | 
2 | COc1ccc(/C=C2\N=C(c3ccccc3)N(C(=O)c3ccccc3O)NC2=O)cc1 | 88.3 | 86.6 | 95.9 | 97.7 | 103 | 97.9 | 73.6% | 48.3% | 64% | 46.2% | 109 | 98.5 | 105% | 100% | 98.2% | 118% | 93.8 | 93.1% |  | 
3 | O=S(=O)(c1ccc(OCCO)cc1)c1ccc(OCCO)cc1 | 108 | 106 | 80.6 | 94.6 | 102 | 98.9 | 107% | 83.2% | 99.4% | 81% | 102 | 101 | 111% | 118% | 87.5% |  |  | 103% | -21.9% (active) | 
4 | CC1=C(C#N)C(=O)NC(C)C1 (stereo not given) | 105 | 99.9 | 94.9 | 106 | 102 | 103 | 104% | 116% | 110% | 105% | 102 | 95.5 | 110% | 103% | 105% | 103% |  | 102% | 102% | 
5 | O=C(c1ccccc1)C1OC1c1ccc([N+](=O)[O-])cc1 (stereo not given) | 89.2 | 76.7 | 136 | 50 | 75.3 | 72.7 | 110% | 76.2% | 33.6% | 55.9% | 68.9 | 102 | 59.9% | 97.3% | 53.4% | 59.7% | 88.8 | 57.9% | 35.1% | 
6 | O=C1NN(C(=O)c2ccc(Cl)cc2)C(c2ccccc2)=N/C1=C\c1cn(-c2ccccc2)nc1-c1ccccc1 | 81.4 | 93.2 | 90.6 | 102 | 98.5 | 80.4 | 69% | 98.6% | 90% | 117% | 94.1 | 93.4 | 96.8% | 102% | 95.1% | 112% | 94.8 | 92.9% |  | 
7 | COC(=O)c1cccc2c1N(C)c1c(cccc1C(=O)OC)CC2 | 112 | 107 | 101 | 121 | 104 | 97.7 | 132% | 97.4% | 114% | 90.5% | 113 | 98.7 | 112% | 110% | 108% | 102% | 89.7 | 95.6% | 89% | 
8 | C=C1C(=O)O[C@@H]2[C@@H]3O[C@@](C)(CC/C=C(\C)CCC[C@@H]2C)[C@H](O)C[C@@H]13 | 76.3 | 47.3 | 45 | 32 | 51.9 | 39 | 66.8% | 16.8% | 13.7% | 7.48% (active) | 35 | 97.5 | 70.1% | 92% | 42.3% | 13.9% | 72.1 | 37.5% |  | 
9 | COc1cc(C(=O)/C=C/c2ccc3nc(-c4cc(F)cc(F)c4)sc3c2)cc(OC)c1OC | 110 | 93 | 88.8 | 100 | 88.1 | 104 | 98.1% | 103% | 103% | 90.7% | 104 | 97.1 | 107% | 94.5% | 96.6% | 112% | 93.1 | 98.7% |  | 
10 | CC(=O)Nc1scc[n+]1Cc1ccccc1 | 103 | 111 | 91.1 | 113 | 107 | 87.4 | 112% | 94.1% | 76.6% | 92.2% | 99.3 | 110 | 108% | 99.5% | 109% | 114% | 106 | 102% | 90.1% | 
11 | COc1ccc(C(=O)c2cc(OC)c(OC)c(OC)c2OC)cc1O | 93.8 | 40.5 | 56.5 | 95.9 | 54.5 | 55.4 | 67.7% | 44.2% | 26.4% | 44.7% | 61.3 | 92.8 | 83.9% | 20.1% | 57.4% | -21.8% (active) | 16.3 | -8.84% (active) |  | 
12 | NC1=NN(O)C2=CC([N+](=O)[O-])C=CC2=N1 (stereo not given) | 99.5 | 112 | 93.3 | 121 | 105 | 93.8 | 109% | 111% | 94.8% | 99.2% | 99.4 | 118 | 108% | 100% | 120% | 99.8% | 98.8 | 93.4% | 104% | 
13 | Nc1ncnc2c1c(-c1ccc(Oc3ccccc3)cc1)nn2C[C@@H]1SSC[C@@H]1O |  | 37.1 | 13.7 |  | 23.6 |  | 43.8% | -38.1% (active) | -37.4% (active) | 51.5% | 69.9 | 78.3 | 44.6% | 3.68% (active) | -6.92% (active) | 3.23% (active) | 56.6 | 61.3% | -15% (active) | -57.5% (active)
14 | COC(OC)c1ccccc1 | 103 | 102 | 85.4 | 117 | 102 | 95.4 | 132% | 108% | 93.9% | 121% | 98.9 | 107 | 110% | 99.2% | 101% | 106% | 99.2 | 99.4% | 119% | 
15 | COc1ccc(-c2cnnn2-c2nonc2-n2cccc2)cc1OC |  | 68.5 | 72.2 | 69.6 |  | 42.9 | 56.3% | 18.1% | -4.66% (active) | 52.2% | 66.5 |  | 90.6% | 61.8% | 62.4% | 30.2% | 82.5 | 18.3% | 54.7% | 38%
16 | Fc1ccccc1-c1nc(-c2nc3cc(Cl)c(Cl)cc3[nH]2)c2ccccn12 |  | 70.7 | 62.6 | 76.5 |  |  | 104% | 67.1% | 20.7% | 74.7% | 68.4 |  | 1.61% (active) | 83.7% | 21.9% | 70.5% | 44 | 76% | 81.9% | 81.5%
17 | COc1ccc(C(=O)N2NC(=O)/C(=C/c3cn(-c4ccccc4)nc3-c3ccccc3)N=C2c2ccccc2)cc1 | 96.1 | 95 | 93.7 | 103 | 106 | 95.6 | 77.6% | 85% | 99.9% | 102% | 105 | 111 | 101% |  | 98.6% | 115% | 97.3 | 106% |  | 
